Among all 150,000 compounds or so, about 1,000 (0.67%) were called active. Cut-off read from the data, not from the text of the source: active = % elongation below about 90%; inactive = the rest, inconclusive results apart. The full list was thinned out, with actives kept by preference.
Molecular target: Genome polyprotein (Poliovirus type 1 (strain Mahoney)) (UniProt P03300)
Assay: poliovirus RdRp elongation inhibitors, primary screen, biochemical, fluorescence polarization, total intensity (AID 588519); for z-score: compound at 16.7 µg/mL
Conditions: poliovirus polymerase elongation, stronger effect = lower value; for % elongation: compound at 16.7 µg/mL; for z-score: measured here: FP z-score
[1] = measured here: total intensity read-out

Chain of Genome polyprotein (Poliovirus type 1 (strain Mahoney)) (P03300 1749-2209 limits assumed): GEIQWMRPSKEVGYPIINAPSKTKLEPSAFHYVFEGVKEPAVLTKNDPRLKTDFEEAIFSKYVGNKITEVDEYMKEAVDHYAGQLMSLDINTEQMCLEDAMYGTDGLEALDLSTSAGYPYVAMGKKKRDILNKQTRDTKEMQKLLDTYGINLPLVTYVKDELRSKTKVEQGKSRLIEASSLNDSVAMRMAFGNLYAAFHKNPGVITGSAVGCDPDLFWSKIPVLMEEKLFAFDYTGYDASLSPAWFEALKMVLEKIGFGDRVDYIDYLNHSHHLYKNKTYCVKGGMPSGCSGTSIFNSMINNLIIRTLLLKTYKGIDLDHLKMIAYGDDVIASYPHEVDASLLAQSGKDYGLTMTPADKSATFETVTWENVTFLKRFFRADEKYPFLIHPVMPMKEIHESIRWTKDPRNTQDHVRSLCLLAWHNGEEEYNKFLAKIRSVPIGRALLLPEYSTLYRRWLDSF

SMILES | % elongation | z-score | % elongation [1] [%]
Cc1c(NC(=O)Cc2ccc(S(=O)(=O)N3CCCCC3)cc2)c(=O)n(-c2ccccc2)n1C | 102% (inactive) | -0.1 | 108
O=C(CCC(=O)c1ccccc1)c1ccccc1 | 100% (inactive) | 0.1 | 102
Cc1cccc(OCCOc2ccc(Br)cc2/C=C2\SC(=S)NC2=O)c1 | 101% (inactive) | -0.2 | 104
CCC(=O)c1ccc(OCC(=O)NC2CCCCC2C)cc1 (stereo unspecified) | 101% (inactive) | -0.4 | 93
CCc1c(C)sc(NC(=O)c2cccs2)c1C(N)=O | 74% (active) | -2.8 | 79
CCN(CC)C(=O)C1Sc2nnc(-c3ccccc3)n2NC1c1ccccc1 (stereo unspecified) | 101% (inactive) | 0.1 | 102
COc1ccc(-c2csc(=Nc3ccccc3)n2C)cc1 | 105% (inactive) | 0.5 | 102
O=C(O)COc1cc(Br)c(Br)c(Br)c1O | 102% (inactive) | 0.1 | 92
CC(NC(=O)C1CCCN1C(=O)c1cccs1)c1ccc(-n2ccnc2)cc1 (stereo unspecified) | 100% (inactive) | -0.2 | 104
O=C(Oc1ccc(Br)cc1)c1ccco1 | 101% (inactive) | -0.3 | 105
CC(C)(C)NC(=O)C1N(C2CC2)C(=O)C2C(C(=O)NCc3ccccc3)C3C=CC21O3 (stereo unspecified) | 103% (inactive) | 0.3 | 104
Cc1c(C=Nc2ccc(S(=O)(=O)N(C)C)cc2)c(O)n(C)c(=O)c1C#N | 104% (inactive) | 0.1 | 114
CCN(CC)c1nc(C#N)nc(OC)n1 | 87% (active) | -1.5 | 90
Nc1[nH]c(=S)sc1C(=O)Nc1nccs1 | 70% (active) | -3.3 | 75
CCN(C(=O)c1sc2nc3n(c(=O)c2c1C)CCCC3)c1ccccc1 | 100% (inactive) | -1.2 | 100
COc1ccccc1CNC(=O)CS(=O)(=O)c1cccc2nsnc12 | 105% (inactive) | -0.4 | 112

SMILES | % elongation | z-score | % elongation [1] [%]
Nc1ccc(N=C2C(=O)Nc3ccccc32)cc1 | 99% (inactive) | -0.4 | 100
COc1ccc(Cc2nnc(SCC(=O)Nc3ccc(S(=O)(=O)N4CCCCCC4)cc3)o2)cc1 | 104% (inactive) | 0.4 | 102
Oc1c(C(c2cccnc2)N2CCOCC2)ccc2cccnc12 (stereo unspecified) | 85% (inactive) | -2.9 | 110
CSc1nc(=O)n(Cc2ccccn2)c2c1CCC2 | 101% (inactive) | 0.1 | 104
O=C(CN1CCN(S(=O)(=O)c2ccc3[nH]c(=O)[nH]c3c2)CC1)N1CCCCCC1 | 86% (active) | -1.1 | 93
CCCCCC(=O)Nc1cc(-c2nc3cc(C)cc(C)c3o2)ccc1C | 103% (inactive) | 0.3 | 102
CCn1c2ccccc2c2cc(CN3CCN(Cc4cccc(Cl)c4)CC3)ccc21 | 103% (inactive) | 0.1 | 108
CC(C)(C)CNC(=S)NN | 98% (inactive) | -0.9 | 101
O=C1CCC/C1=C1\SCC(=O)N1c1ccccc1 | 101% (inactive) | -0.3 | 99
O=C(Nc1cccc(Cl)c1)N1CCC(n2nnc3cc(F)ccc32)CC1 | 102% (inactive) | 0.2 | 100
Cc1ccc(-c2nc(S(=O)(=O)c3ccc(C)cc3)c(N3CCCCCC3)o2)cc1 | 100% (inactive) | -1.6 | 104
CCOC(=O)c1cnc2c(C)cc(C)cc2c1Nc1ccc(N2CCOCC2)cc1 | 107% (inactive) | 0.5 | 110
CCOC(=O)C1=C(C)NC(=O)NC1c1ccccc1 (stereo unspecified) | 101% (inactive) | -0.1 | 102
CCCN(Cc1nc2cc(Cl)ccc2c(=O)[nH]1)C(=S)NC | 99% (inactive) | -0.3 | 99
O=C1Nc2ccccc2N(c2ccccc2)N1 | 101% (inactive) | 0.4 | 105
N#CC(=C1C(=O)c2ccccc2C1=O)c1nc2ccccc2[nH]1 | 80% (active) | -2.3 | 88
